# Inconclusive results are not listed. Entries that show only a call come without a potency. Calls of active or inactive are those of the source. Calls come from the whole dose curve; as a rule, active = well fitted cell-killing curve with a large enough effect in the repeat runs; inconclusive = weak or mixed curves, or effect the other way; inactive = flat fitted curve, though single readings scatter.
# Experiment: qHTS RealTime-Glo MT Cell Viability Assay in HEK293 cells - 16 hour (AID 1224872); note: top concentration of the series differs between compounds; nearly all actives have a fitted effect of over 50% in size
# Conditions: RealTime-Glo luminescence; series mostly up to 76.8 µM
# Text: National Center for Advancing Translational Sciences [NCATS]
# NIH Chemical Genomics Center [NCGC]
# U.S. Environmental Protection Agency [EPA]
# National Institutes of Environmental Health Sciences [NIEHS]
# National Toxicology Program [NTP]
# U.S. Food and Drug Administration [FDA]
# Measure of cell viability is critical in the cell-base assay. Analysis of cell viability is necessary for the characterization of cell responses to cytotoxic drugs and environmental stress. A RealTime-Glo MT Cell Viability Assay to monitor cell viability in real time of continues cell culture during 40 hours of compound treatment was used to screen Tox21 10K library compounds in Hek293 cells. The RealTime-Glo MT Cell Viability Assay is a nonlytic, homogeneous, bioluminescent method to measure cell viability in real time using a simple, plate-based method. The assay involves adding NanoLuc luciferase and a cell-permeant prosubstrate to cells in culture. Viable cells reduce the proprietary prosubstrate to generate a substrate for NanoLuc luciferase. This substrate diffuses from cells into the surrounding culture medium, where it is rapidly used by the NanoLuc Enzyme to produce a luminescent signal. The signal correlates with the number of viable cells, making the assay well suited for cytotoxicity studies.
# Tox21 Assay Protocol Summary:
# The mixture of Hek293 cell suspension and reagents were dispensed at 600cells/6 ul/well in 1536-well tissue culture treated black solid bottom plates using a Multidrop dispenser. After the assay plates were incubated at a 37 C/5% CO2 incubator for 5 hours, 23 nL of compounds dissolved in DMSO, positive and negative controls was transferred to the assay plate by a pintool work station. The plates were incubated at 37 C for 40 hours. The luminescence intensity were measured at 0h, 8h, 16h, 24h, 32h and 40h time points using ViewLux plate reader during compound treatment.
Compound,Potency,"activity change, negative = cytotoxicity"
CO[C@@H]1[C@@H](OC(N)=O)[C@@H](O)[C@H](Oc2ccc3c(O)c(NC(=O)c4ccc(O)c(CC=C(C)C)c4)c(=O)oc3c2C)OC1(C)C,inactive,–
CCC(CC)CO,inactive,–
O=S(=O)(O)c1ccc2cc(O)c(S(=O)(=O)O)cc2c1,inactive,–
c1ccc2c(c1)ccc1c3ccccc3ccc21,inactive,–
C=C(C)C(=O)OCCN(CC)CC,inactive,–
CCCC/C=C/C=C\C=O,inactive,–
O=C1c2cccc3c2[C@H](CCC3)CN1[C@@H]1CN2CCC1CC2,inactive,–
O=C(CS(=O)Cc1ccco1)NC/C=C\COc1cc(CN2CCCCC2)ccn1 (stereo not given),inactive,–
CN(C)CCOCCO,inactive,–
CCCOC(=O)C(C)O (stereo not given),inactive,–
CCCCCCCCCC(C)=O,inactive,–
O=S(=O)(O)c1cc(O)c2ccc(Nc3ccccc3)cc2c1,inactive,–
CC(=O)CCCCn1c(=O)c2c(ncn2C)n(C)c1=O,inactive,–
CCOC(=O)/C=C/c1ccccc1,inactive,–
O=C(O)c1ccc(Cl)cc1Cl,inactive,–
Cc1ccccc1OCC(O)CO (stereo not given),inactive,–
ClCCCl,inactive,–
COCCOCCOCCOCCOCCO,inactive,–
COc1cc(NS(=O)(=O)c2ccc(N)cc2)nc(OC)n1,inactive,–
Cc1cccc(OCC(O)CNC(C)(C)C)c1C (stereo not given),inactive,–

Compound,Potency,"activity change, negative = cytotoxicity"
O=S(O)(O)=S,–,0.498% [at 6.97 µM] (inactive)
CC(C)(C)NC(N)=O,inactive,–
Cc1cccc(C)c1OCC(C)N (stereo not given),inactive,–
CC/C=C\CC1=C(C)CCC1=O,inactive,–
C=C(C)C(=O)OCCNC(C)(C)C,inactive,–
CC(=O)Nc1ccc(S(=O)(=O)Nc2ccc([N+](=O)[O-])cc2)cc1,inactive,–
CC(=O)c1sc(C)nc1C,inactive,–
COC(=O)CCc1ccc(OCC(O)CNC(C)C)cc1 (stereo not given),inactive,–
CCCCCCCCCCCCCC,inactive,–
C[C@@H](Oc1ccc(CNC(=O)c2cccnc2Oc2ccc3c(c2)OCO3)c(F)c1)C(=O)O,inactive,–
CCCCCOC(=O)CCC,inactive,–
O=C(O)c1cc(Br)c(O)c(Br)c1,inactive,–
Cc1cccc(C)c1NC(=O)c1ccccc1C(=O)O,inactive,–
COc1cc(N)ccc1C,inactive,–
CCCCCCCCC(=O)Cl,inactive,–
CCCOC(OCCC)OCCC,inactive,–
N#Cc1ccc(C(=O)O)cc1,inactive,–
CC[C@H](C)C(=O)O[C@H]1C[C@H](O)C=C2C=C[C@H](C)[C@H](CC[C@@H](O)C[C@@H](O)CC(=O)O)[C@H]21,inactive,–
Nc1ccc(S(=O)(=O)Nc2ccc(Cl)nn2)cc1,inactive,–
O=C(O)Cc1cn(-c2ccccc2)nc1-c1ccc(Cl)cc1,inactive,–
